Measured values published in PubChem BioAssay.
Activity calls are given as the source filed them. Rule as the data show it, unless noted: active = inhibition above about 30%; inactive = the rest.

Experiment: 384-well plate pilot, post-Golgi transport modulator project, inhibition of yeast transport mutant growth (AID 636; in the data active = inhibition above about 31%)
Settings: absorbance 615 nm, about 18 h, stronger effect = higher value

SMILES	inhibition
COC(=O)c1ccc(CSc2nc(-c3ccc(OC)cc3)nc3c2c(=O)n(C)c(=O)n3C)o1	-4.8% (inactive)
COC(=O)c1[nH]c2cc(OC)ccc2c1NC(=O)CN1CCOCC1	0% (inactive)
NC(=O)CSc1nnc(-c2ccc(O)cc2)n1Cc1ccco1	-6% (inactive)
COc1ccccc1NC(=O)C1=C(C)Nc2nc(CCCO)nn2C1c1cccnc1 (stereo not given)	-6.36% (inactive)
CCOc1ccc(NC(=O)c2ccc3c(c2)N(Cc2ccc(F)cc2)C(=O)CS3=O)cc1 (stereo not given)	-1.07% (inactive)
CCn1c(=O)cc(OCC(=O)NC2CCCCC2)c2ccccc21	-0.77% (inactive)
COc1ccc(OC)c(C(=O)CSc2nnc(-c3ccc(OC)c(OC)c3)o2)c1	-5.32% (inactive)
Cc1nc(Nc2nc(=O)c3ccccc3n2C)nc2c(C)cccc12	-2.89% (inactive)
CC(C)(C)OC(=O)NCCc1nnc(SCC(=O)c2ccc(Cl)cc2)o1	-0.78% (inactive)
CCSc1nnc(NC(=O)C2CCCN(S(=O)(=O)c3cnc[nH]3)C2)s1 (stereo not given)	-2.27% (inactive)
O=C1CC(Cc2ccccc2)C(=O)N1CCCn1ccnc1 (stereo not given)	-3.85% (inactive)
Cc1ccc(CSC2=NCCN2C(=O)c2ccco2)cc1	-3.85% (inactive)
O=C1c2ccccc2C(=O)N1Cc1nc2ccccc2c(=O)n1CCN1CCOCC1	-1.18% (inactive)
c1cn(CC2(Cn3ccnc3)COC2)cn1	-3.77% (inactive)
c1cncc(-c2nnc3n2N=C(c2cccs2)CS3)c1	-4.34% (inactive)
CCOC(=O)N1CCN(c2c(N3CCc4ccccc4C3)c(=O)c2=O)CC1	-2% (inactive)
COC(=O)CC1SCCNC1=O (stereo not given)	5.87% (inactive)
O=C(NCc1ccc(F)cc1)C1CCN(C(=O)NCc2ccccc2)CC1	-3.38% (inactive)
Cc1ccc(-n2nnnc2SCC(=O)N2CCN(C(=O)c3ccco3)CC2)c(C)c1	-7.76% (inactive)
CCOC(=O)c1cc2c(=O)n3cccc(C)c3nc2n(CCc2ccccc2)c1=N	-4.8% (inactive)

SMILES	inhibition
CC(=O)c1ccc(NS(=O)(=O)c2ccccc2)cc1	4.42% (inactive)
Cn1c(-n2c(-c3ccco3)nc3ccccc3c2=O)nc2ccccc21	-1.47% (inactive)
O=C(CSc1ncnc2c1cnn2Cc1ccccc1)Nc1ccc2c(c1)OCCO2	-4.68% (inactive)
Cc1cc(C)n(-c2nc3c(c(=O)n(Cc4ccc(Cl)c(Cl)c4)c(=O)n3C)n2C)n1	-1.69% (inactive)
O=C(O)C1CCCN1C(=O)Nc1ccc(F)cc1 (stereo not given)	-4.73% (inactive)
COc1ccc(-n2nnc3c(=O)n(C/C=C/c4ccccc4)cnc32)cc1	-6.62% (inactive)
CCc1ccc(CNCc2cccnc2)cc1	-1.82% (inactive)
O=C(CSc1nnc(-c2ccc(Br)o2)n1Cc1ccccc1)c1ccccc1F	3.11% (inactive)
Cc1sc2c(c1C)CN(C1CC(C)(C)NC(C)(C)C1)CN2C(=O)c1ccco1	-7.33% (inactive)
N#Cc1c(NC(NC(=O)c2ccco2)C(=O)c2ccccc2)sc2c1CCCC2 (stereo not given)	80.4% (active)
Cc1c(NC(=O)C(C)OC(=O)COc2cccc3c2OC(C)(C)C3)c(=O)n(-c2ccccc2)n1C (stereo not given)	-4.47% (inactive)
COc1cccc(-c2noc(C3CCCN(C(=O)Cc4ccccc4)C3)n2)c1 (stereo not given)	-0.65% (inactive)
O=C(c1ccccc1Br)N1CCN(c2ccccc2)CC1	-8.22% (inactive)
CCOC(=O)C1CCN(c2c(NCCN3CCN(c4ccccc4)CC3)c(=O)c2=O)CC1	0.38% (inactive)
O=C(CSc1nc(-c2ccccc2)cs1)NCc1ccco1	-6.08% (inactive)
COc1ccc(NS(=O)(=O)c2c(C)[nH]c(=O)[nH]c2=O)c(OC)c1	-0.39% (inactive)
CC1CCN(C(=O)CN2C(=O)C(C)(C)Oc3ccc(C(=O)NC4CCCC4)cc32)CC1	-5% (inactive)
Cc1cc(=O)n2nc(-c3ccccc3)sc2n1	-3.73% (inactive)
CCOC(=O)C1CCN(c2c(N3CCCCCC3)c(=O)c2=O)CC1	-1.67% (inactive)
C=CCn1c(SCC(=O)c2ccc(OC)cc2)nnc1C(C)NC(=O)c1cccs1 (stereo not given)	-0.26% (inactive)

Experiment: growth suppression of yeast trafficking mutant, preliminary HTS, modulators of trafficking downstream of Golgi apparatus project, 1536-format plate, OD 615 nm (AID 637)
Settings: yeast transport mutant growth, absorbance 615 nm, 18 h; stronger effect = higher value

SMILES	inhibition
COC(=O)c1ccc(CSc2nc(-c3ccc(OC)cc3)nc3c2c(=O)n(C)c(=O)n3C)o1	-3.11% (inactive)
COC(=O)c1[nH]c2cc(OC)ccc2c1NC(=O)CN1CCOCC1	-4.19% (inactive)
NC(=O)CSc1nnc(-c2ccc(O)cc2)n1Cc1ccco1	4.68% (inactive)
COc1ccccc1NC(=O)C1=C(C)Nc2nc(CCCO)nn2C1c1cccnc1 (stereo not given)	-3.81% (inactive)
CCOc1ccc(NC(=O)c2ccc3c(c2)N(Cc2ccc(F)cc2)C(=O)CS3=O)cc1 (stereo not given)	-0.17% (inactive)
CCn1c(=O)cc(OCC(=O)NC2CCCCC2)c2ccccc21	0% (inactive)
COc1ccc(OC)c(C(=O)CSc2nnc(-c3ccc(OC)c(OC)c3)o2)c1	-8.85% (inactive)
Cc1nc(Nc2nc(=O)c3ccccc3n2C)nc2c(C)cccc12	2.54% (inactive)
CC(C)(C)OC(=O)NCCc1nnc(SCC(=O)c2ccc(Cl)cc2)o1	-3.83% (inactive)
CCSc1nnc(NC(=O)C2CCCN(S(=O)(=O)c3cnc[nH]3)C2)s1 (stereo not given)	2.83% (inactive)
O=C1CC(Cc2ccccc2)C(=O)N1CCCn1ccnc1 (stereo not given)	-0.5% (inactive)
Cc1ccc(CSC2=NCCN2C(=O)c2ccco2)cc1	3.83% (inactive)
O=C1c2ccccc2C(=O)N1Cc1nc2ccccc2c(=O)n1CCN1CCOCC1	-4% (inactive)
c1cn(CC2(Cn3ccnc3)COC2)cn1	-0.79% (inactive)
c1cncc(-c2nnc3n2N=C(c2cccs2)CS3)c1	-0.83% (inactive)
CCOC(=O)N1CCN(c2c(N3CCc4ccccc4C3)c(=O)c2=O)CC1	-3.11% (inactive)
COC(=O)CC1SCCNC1=O (stereo not given)	23.7% (inactive)
O=C(NCc1ccc(F)cc1)C1CCN(C(=O)NCc2ccccc2)CC1	-7.17% (inactive)
Cc1ccc(-n2nnnc2SCC(=O)N2CCN(C(=O)c3ccco3)CC2)c(C)c1	-2.18% (inactive)
CCOC(=O)c1cc2c(=O)n3cccc(C)c3nc2n(CCc2ccccc2)c1=N	5.9% (inactive)

SMILES	inhibition
CC(=O)c1ccc(NS(=O)(=O)c2ccccc2)cc1	5.33% (inactive)
Cn1c(-n2c(-c3ccco3)nc3ccccc3c2=O)nc2ccccc21	6.56% (inactive)
O=C(CSc1ncnc2c1cnn2Cc1ccccc1)Nc1ccc2c(c1)OCCO2	-6.23% (inactive)
Cc1cc(C)n(-c2nc3c(c(=O)n(Cc4ccc(Cl)c(Cl)c4)c(=O)n3C)n2C)n1	-3.65% (inactive)
O=C(O)C1CCCN1C(=O)Nc1ccc(F)cc1 (stereo not given)	-8.5% (inactive)
COc1ccc(-n2nnc3c(=O)n(C/C=C/c4ccccc4)cnc32)cc1	1.33% (inactive)
CCc1ccc(CNCc2cccnc2)cc1	-2% (inactive)
O=C(CSc1nnc(-c2ccc(Br)o2)n1Cc1ccccc1)c1ccccc1F	-2.13% (inactive)
Cc1sc2c(c1C)CN(C1CC(C)(C)NC(C)(C)C1)CN2C(=O)c1ccco1	1.8% (inactive)
N#Cc1c(NC(NC(=O)c2ccco2)C(=O)c2ccccc2)sc2c1CCCC2 (stereo not given)	18% (inactive)
Cc1c(NC(=O)C(C)OC(=O)COc2cccc3c2OC(C)(C)C3)c(=O)n(-c2ccccc2)n1C (stereo not given)	17.2% (inactive)
COc1cccc(-c2noc(C3CCCN(C(=O)Cc4ccccc4)C3)n2)c1 (stereo not given)	-3.97% (inactive)
O=C(c1ccccc1Br)N1CCN(c2ccccc2)CC1	-4.76% (inactive)
CCOC(=O)C1CCN(c2c(NCCN3CCN(c4ccccc4)CC3)c(=O)c2=O)CC1	-3.33% (inactive)
O=C(CSc1nc(-c2ccccc2)cs1)NCc1ccco1	-9.18% (inactive)
COc1ccc(NS(=O)(=O)c2c(C)[nH]c(=O)[nH]c2=O)c(OC)c1	-4% (inactive)
CC1CCN(C(=O)CN2C(=O)C(C)(C)Oc3ccc(C(=O)NC4CCCC4)cc32)CC1	-7.05% (inactive)
Cc1cc(=O)n2nc(-c3ccccc3)sc2n1	1.11% (inactive)
CCOC(=O)C1CCN(c2c(N3CCCCCC3)c(=O)c2=O)CC1	-0.33% (inactive)
C=CCn1c(SCC(=O)c2ccc(OC)cc2)nnc1C(C)NC(=O)c1cccs1 (stereo not given)	7.67% (inactive)
